Compounds with a hit are over-represented: about 12% of the library has one in this group of screens.
Sfp inh – inhibitors of Bacillus subtilis Sfp phosphopantetheinyl transferase | Potency, µM, actives largely listed as inhibitors | hit rate 3.5% among 310,000 | AID 1490 | Q9F4F7 | Biochemical Sfp PPTase activity, qHTS;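 further: the enzyme is Sfp with the accession as filed and its product quenches rhodamine fluorescence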
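With Hepes-Na pH 7.6 buffer containing 10 mM MgCl2, Sfp (15 nM) modified BHQ-2-YbbR (12.5 uM) using rhodamine-CoA (5 uM). Two reads 30 minutes apart at 525/598 nm yielded each well's rate.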
G9a block – inhibitors of human histone lysine methyltransferase G9a; Q96KQ7; G9a H3K9 monomethylation, AlphaScreen, 2 h; Potency, µM (highest dose often 102 µM), actives largely listed as inhibitors; hit rate 8.8% among 350,000; AID 504332; further: nearly all actives have a fitted effect of over 75% in size
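Using a bead-based AlphaScreen, monomethylated H3K9 product from 2 h room-temperature reactions (G9a 20 nM, peptide 500 nM, SAM 20 uM) was detected with 0.5 ug/mL rabbit anti-H3K9me1 antibody.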
JMJD2A Tudor – inhibitors of human JMJD2A Tudor domain; Potency, µM (doses to about 114 µM), most hits filed as inhibitors; O75164; hit rate 4.4% among 390,000; AID 504339; AlphaScreen JMJD2A-Tudor / H3K4me3 peptide binding; further: nearly all actives have a fitted effect of over 50% in size
HP1b chromo inh – HP1-beta chromodomain-methylated histone interaction inhibition; AlphaScreen HP1-beta / biotin-H3K9me3 peptide binding; P83916; Potency, µM (highest dose often 114 µM), actives largely listed as inhibitors; hit rate 0.56% among 390,000; further: nearly all actives have a fitted effect of over 70% in size
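Compound inhibition of the preformed complex between 50 nM HP1-beta and 50 nM biotinylated H3K9me3 peptide was read by AlphaScreen. Buffer was PBS pH 7.4 with 0.01% Tween-20. Incubations ran 30 min at room temperature, with 10 ug/mL donor/acceptor beads.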
L3MBTL1 inh – inhibitors of human L3MBTL1; Q9Y468; AlphaScreen L3MBTL1–H3K9me1 peptide binding; Potency, µM (top dose mostly 57.1 µM), actives largely listed as inhibitors; hit rate 0.66% among 230,000; further: nearly all actives have a fitted effect of over 60% in size
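Read-out is AlphaScreen signal from streptavidin donor and nickel chelate acceptor beads (10 ug/mL final each) bridging L3MBTL1 (50 nM) and biotinylated K9-monomethylated H3(1-15) peptide (75 nM), after 30 min compound exposure at room temperature.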
BAZ2B inh – blocks human BAZ2B | Q9UIF8 | AlphaScreen BAZ2B-H3K14Ac peptide displacement | Potency, µM (series often up to 114 µM), usual class: inhibitors | hit rate 4.4% among 360,000 | AID 504333; further: nearly all actives have a fitted effect of over 60% in size
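Protein-peptide AlphaScreen: BAZ2B 50 nM, b-H3K14Ac 50 nM, 1x PBS pH 7.4 + 0.01% Tween-20. Preincubation 30 min RT; cpd 30 min RT (top 110 uM); beads 20 min RT, light-protected.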
Numbers stand for hits; – = inactive; ? = inconclusive; · = no result shown; ! = not confirmed by another sample; [ ] = another dose, or the depositor's remark. The call rests on the fitted dose curve; in most records, active means well fitted curve in the direction sought with a large enough effect; inconclusive means small, poorly fitted or top-dose-only effect, or another doubt; inactive means no such curve, though single readings can be large; an effect the other way counts as inactive or inconclusive.

SMILES | Sfp inh | G9a block | JMJD2A Tudor | HP1b chromo inh | L3MBTL1 inh | BAZ2B inh
CC1CCc2ccccc2N1CC(=O)Nc1cccc(S(=O)(=O)N2CCCC2)c1 (centres undefined) | · | 20µM | ? | – | – | –
CN(C)CCCN=c1cc(-c2ccccc2)oc2ccc(Cl)cc12 | – | 56µM | – | – | · | ?
Cn1c(N)c(C(=O)NCc2ccccc2)sc1=S | 22µM | ? | 89µM | ? | – | ?
Cc1onc(-c2ccccc2)c1C(=O)NC(=S)Nc1sc2c(c1C#N)CCCC2 | 45µM | 2µM | – | – | – | ?
COC(=O)[C@H](Cc1ccccc1)NC(=O)O[C@@H]1C(=O)c2cc(Br)ccc2O[C@H]1c1ccc2c(c1)OCO2 | – | · | · | · | · | ·
CC1CCCN(CCOc2ccc3ccccc3c2Br)C1 (centres undefined) | 16µM | ? | ? | ? | –[11.4 µM] | 22µM
N#Cc1c(NC(=O)c2ccc(Cn3cc(Br)cn3)o2)sc2c1CCCCCC2 | ? | 11µM | – | – | – | –
CC1(C)CC(=O)C2=C(C1)O[C@@]1(c3ccsc3)Cc3cc(C#N)ccc3C2O1 | – | –[2.33 µM] | · | · | · | –[22.9 µM]
COc1cc(C(=O)NC(=S)NNC(=O)[C@H]2C[C@@H]2c2ccccc2)cc(OC)c1OC | – | 40µM | – | – | – | –
NNC(=O)c1cncn1-c1ccc(F)cc1 | – | – | ? | – | – | 50µM
S=c1[nH]nc(-c2cccc(Cl)c2)n1/N=C/c1ccc(-c2ccccc2Br)o1 | – | ? | – | – | – | –
O=C(c1ccc(Cl)c(Cl)c1)N1CCN(c2ccccn2)CC1 | – | · | – | – | – | –
C/C=C\C1=CCCC1Nc1ncnc2ccc(-c3c(C)noc3C)cc12 (centres undefined) | – | · | ? | · | · | ·
CC(C)=CCC/C(C)=C/CO/N=C1/C[C@@H](O)[C@@H](O)[C@@H]2[C@@H]3C(=O)N(c4cccc(Oc5ccccc5)c4)C(=O)[C@H]3CC[C@H]12 | – | · | · | · | · | ·
CCn1nc(NC(=O)c2ccco2)c2cc3ccccc3nc21 | – | 7.9µM | – | – | – | –
CSC1=NC2C(N1)N(C)C(=O)N2C (centres undefined) | – | 7.94µM | – | – | · | 35.5µM
Cc1nc(C)c(-c2csc(Nc3ccc(O)c(C(=O)O)c3)n2)s1 | – | 79.4µM | – | – | – | ?
C=CCn1c(SCc2cccc(OC)c2)nnc1-c1ccncc1 | – | – | – | – | – | ?
Clc1ccc(OCCCNCc2ccccc2)c2ccccc12 | 56µM | · | 28µM | ? | – | 50µM
CCOC(=O)C(=NCCOC)NNc1cc(Cl)ccc1Cl | – | 39.8µM | ? | – | – | ?
Cc1ccc(C2CC(c3ccccc3)=NN2C(=S)Nc2ccccc2)o1 (centres undefined) | 45µM | –[12.7 µM] | – | – | · | –
CCCn1c(N)c(N(CCOC)C(=O)Cc2ccc(S(=O)(=O)N3CCOCC3)s2)c(=O)[nH]c1=O | · | 50µM | – | – | – | –
O=C(O)c1c[nH]c2ccc([N+](=O)[O-])cc2c1=O | · | · | 79µM | – | · | ·
CN1C(=O)/C(=C/C=C2\SCCN2C)SC1=S | – | 8.9µM | · | · | – | –
Cn1cc(C(=O)Nc2ccc(F)c(F)c2)cn1 | – | – | – | – | · | –
SMILES | Sfp inh | G9a block | JMJD2A Tudor | HP1b chromo inh | L3MBTL1 inh | BAZ2B inh
COc1cc(/C=N/NC(=S)NCCN2CCOCC2)ccc1O | 50.1µM | – | – | – | – | –
COc1cccc(CC(=O)N2CCc3nc(-c4ccccc4)c4c(c3C2)CO[C@@H](C)C4)c1 | – | · | · | · | · | ·
COc1ccc(-n2c(Cc3cccn3C)nnc2SCC(=O)Nc2ccc(F)cc2)cc1 | – | 35µM | – | – | – | ?
CC(=O)Nc1ccc(-c2csc(NC(C)c3ccccc3)n2)cc1 (centres undefined) | 50µM | ? | – | – | – | ?
COc1cccc(N2CCN(C(=O)c3ccc(=O)oc3)CC2C)c1 (centres undefined) | 35µM | ? | – | – | – | –
CCN(CC)CCNC(=O)c1ccccc1N | – | – | – | – | – | –
Cc1cc(O)c(/C=N/Nc2ccccc2Cl)c(=O)o1 | – | 1.4µM | 56µM | – | – | –
Cc1oc(/N=C/c2cccc3ccccc23)c(C#N)c1C | – | – | 35µM | – | – | –
COc1cccc(/C=N/n2c(CO)nc3ccccc32)c1OC | – | – | – | – | – | –
CCN(C(=O)CSc1nnc(COc2ccccc2F)n1N)C1CCS(=O)(=O)C1 (centres undefined) | – | – | – | – | · | –
O=C(COC(=O)CCc1ccccc1)NC1CCS(=O)(=O)C1 (centres undefined) | · | 50µM | – | – | – | –
Cc1ccc(-n2c(N)c(C(=O)NCc3cccnc3)sc2=S)cc1 | 35µM | 10µM | – | ? | – | –
COc1cccc(/C(O)=C2/C(=O)C(=O)N(Cc3cccnc3)C2c2ccco2)c1 (centres undefined) | – | 45µM | ? | – | – | –
Cc1ccc(N=Nc2c(C)[nH]n(-c3ccccc3)c2=O)c(C)c1 | – | – | 11.2µM | 22.4µM | – | –
CN(CC(=O)NCc1ccc(Cl)cc1)S(=O)(=O)c1ccc2c(c1)c(=O)n(C)c(=O)n2C | · | – | – | – | · | –
CCOC(=O)Cn1c(-c2ccccn2)nc2ccccc21 | – | – | – | – | – | –
CCOc1ccc(CCNC(=O)COC(=O)c2nc3nc(C)cc(C)n3n2)cc1OCC | – | – | – | – | – | –
Cc1nc(SCC(=O)NCc2ccco2)c2c3c(sc2n1)CCCC3 | ? | – | – | – | – | –
O=C(Nc1ccc(NC(=S)NC(=O)c2cccs2)cc1)c1ccccc1 | – | – | – | – | – | –
Cc1ccc(NC(=O)C2CCCN(S(=O)(=O)c3cccc4nsnc34)C2)c(C)c1 (centres undefined) | · | – | – | – | · | ·
CNc1cc2c(cc1S(=O)(=O)Nc1ccc(C)c(C)c1)CCC(=O)N2 | · | · | – | · | · | ·
Nc1ccccc1SCc1ccccc1Cl | 20µM | ? | – | – | – | –
CCOc1ccc2cc(S(=O)(=O)n3ccnc3C)ccc2c1 | 40µM | ? | – | – | · | –
O=C(Cn1cc(SCc2cccc(Cl)c2)c2ccccc21)N1CCOCC1 | – | 31.6µM! | – | – | – | –
CC(C)CC(=O)Nc1nnc(CCc2ccccc2)s1 | – | – | – | – | – | –

Assay outcomes from PubChem BioAssay.
